Test results from PubChem BioAssay (EPA / NIEHS).
The source made the active and inactive calls. How the source made its calls: active means hit-call score of the fitted dose curve at least 0.9, where 1 is the maximum; inactive means score below 0.9.

Tests used:
Details in all cases: mRNA level, 48 h; actives raise or lower the signal
[1] = read-out: Cyclin D2 (CCND2), CCND2 (gene 894); experiment: LTEA_HepaRG_CCND2: Life Technologies and Expression Analysis (LTEA) Assay for Cyclin D2 (CCND2) using HepaRG (AID 2283449);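 further: CCND2 transcript measured by TaqMan qRT-PCR and normalised to three housekeeping genes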
Procedure, shortened: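 Differentiated human HepaRG cells were exposed for 48 h in serum-free induction medium to eight half-log concentrations topping at 100 uM (0.5% DMSO vehicle). CCND2 mRNA was quantified by TaqMan qRT-PCR, normalised to ACTB, GAPDH and POLR2A, and fitted bidirectionally against DMSO.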

[2] = read-out: Cyclin Dependent Kinase Inhibitor 1A (CDKN1A), CDKN1A (gene 1026); experiment: LTEA_HepaRG_CDKN1A: Life Technologies and Expression Analysis (LTEA) Assay for Cyclin Dependent Kinase Inhibitor 1A (CDKN1A) using HepaRG (AID 2283450)
Procedure, shortened: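 Differentiated human HepaRG cells, pre-cultured 48 h, were exposed in duplicate for 48 h in serum-free induction medium to eight half-log concentrations up to 100 uM (0.5% DMSO). CDKN1A mRNA was measured by qRT-PCR, normalized to ACTB/GAPDH/POLR2A, bidirectionally fitted versus DMSO.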

[3] = read-out: Cyclin D1 (CCND1), CCND1 (gene 595); experiment: LTEA_HepaRG_CCND1: Life Technologies and Expression Analysis (LTEA) Assay for Cyclin D1 (CCND1) using HepaRG (AID 2283451)
Procedure, shortened: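 Differentiated human HepaRG cells in serum-free induction medium were exposed 48 h to eight half-log concentrations up to 100 uM in 0.5% DMSO; mRNA quantified by TaqMan qRT-PCR, normalized to ACTB, GAPDH, POLR2A, fitted bidirectionally versus DMSO.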

[4] = read-out: catalase (CAT), CAT (gene 847); experiment: LTEA_HepaRG_CAT: Life Technologies and Expression Analysis (LTEA) Assay for catalase (CAT) using HepaRG (AID 2283452)
Procedure, shortened: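 Differentiated HepaRG cells in serum-free induction medium were dosed 48 h in duplicate, eight half-log concentrations from 100 uM in 0.5% DMSO. Transcript measured by TaqMan qRT-PCR, normalised to ACTB/GAPDH/POLR2A, fitted bidirectionally against DMSO.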

[5] = read-out: flavin-containing dimethylaniline monooxygenases 3 (FMO3), FMO3 (gene 2328); experiment: LTEA_HepaRG_FMO3: Life Technologies and Expression Analysis (LTEA) Assay for flavin-containing dimethylaniline monooxygenases 3 (FMO3) using HepaRG (AID 2283453)
Procedure, shortened: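 Differentiated HepaRG cells in serum-free induction medium, exposed 48 h in duplicate to 8 half-log concentrations up to 100 uM in 0.5% DMSO. FMO3 mRNA by qRT-PCR, normalized to ACTB, GAPDH, POLR2A; bidirectional fit vs DMSO.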

[6] = read-out: Cytochrome P450 (CYP1A1), CYP1A1 (gene 1543); experiment: LTEA_HepaRG_CYP1A1: Life Technologies and Expression Analysis (LTEA) Assay for Cytochrome P450 (CYP1A1) using HepaRG (AID 2283454)
Procedure, shortened: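 Differentiated HepaRG cells in serum-free induction medium were exposed in duplicate for 48 h to eight half-log concentrations up to 100 uM in 0.5% DMSO. CYP1A1 mRNA was quantified by TaqMan qRT-PCR, normalized to ACTB, GAPDH and POLR2A.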

[7] = read-out: CFLAR gene, CFLAR (gene 8837); experiment: LTEA_HepaRG_CFLAR: Life Technologies and Expression Analysis (LTEA) Assay for CFLAR gene using HepaRG (AID 2283455)
Procedure, shortened: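 HepaRG cells were plated for 48 h, switched to serum-free induction medium, then exposed in duplicate for 48 h to 8 concentrations (top 100 uM, half-log steps, 0.5% DMSO). CFLAR mRNA was measured by qRT-PCR, normalized to ACTB, GAPDH and POLR2A.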

[8] = read-out: Forkhead box O1 (FOXO1), FOXO1 (gene 2308); experiment: LTEA_HepaRG_FOXO1: Life Technologies and Expression Analysis (LTEA) Assay for Forkhead box O1 (FOXO1) using HepaRG (AID 2283456)
Procedure, shortened: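 Differentiated human HepaRG cells in serum-free induction medium were exposed in duplicate for 48 h to eight half-log concentrations (top 100 uM, 0.5% DMSO). FOXO1 mRNA was measured by TaqMan qRT-PCR, normalised to ACTB, GAPDH and POLR2A, and fitted bidirectionally against DMSO.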

[9] = read-out: growth arrest and DNA damage 45 (GADD45A), GADD45A (gene 1647); experiment: LTEA_HepaRG_GADD45A: Life Technologies and Expression Analysis (LTEA) Assay for growth arrest and DNA damage 45 (GADD45A) using HepaRG (AID 2283458)
Procedure, shortened: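 Cells plated and cultured 48 h, switched to serum-free induction medium, then dosed for 48 h (100 uM top, half-log dilutions, 0.5% DMSO). RNA was isolated and transcript measured by Fluidigm qRT-PCR.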

[10] = read-out: Forkhead box O3 (FOXO3), FOXO3 (gene 2309); experiment: LTEA_HepaRG_FOXO3: Life Technologies and Expression Analysis (LTEA) Assay for Forkhead box O3 (FOXO3) using HepaRG (AID 2283459)
Procedure, shortened: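 Differentiated human HepaRG cells in serum-free induction medium were exposed in duplicate for 48 h to eight half-log concentrations up to 100 uM in 0.5% DMSO. FOXO3 mRNA was quantified by qRT-PCR, normalized to ACTB, GAPDH and POLR2A, with bidirectional fitting versus DMSO.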

[11] = read-out: ABC Transporter (ABCB1), ABCB1 (gene 5243); experiment: LTEA_HepaRG_ABCB1: Life Technologies and Expression Analysis (LTEA) Assay for ABC Transporter (ABCB1) using HepaRG (AID 2283460)
Procedure, shortened: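 Differentiated human HepaRG cells, plated 48 h then switched to serum-free induction medium, were exposed in duplicate to eight half-log concentrations up to 100 uM in 0.5% DMSO for 48 h. ABCB1 mRNA was measured by TaqMan qRT-PCR, normalized to ACTB/GAPDH/POLR2A.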

[12] = read-out: growth arrest and DNA damage 45 (GADD45B), GADD45B (gene 4616); experiment: LTEA_HepaRG_GADD45B: Life Technologies and Expression Analysis (LTEA) Assay for growth arrest and DNA damage 45 (GADD45B) using HepaRG (AID 2283461)
Procedure, shortened: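 Differentiated HepaRG cells, plated 48 h then switched to serum-free induction medium, were exposed 48 h in duplicate to eight half-log concentrations from 100 uM in 0.5% DMSO; mRNA quantified by qRT-PCR, normalized to ACTB/GAPDH/POLR2A, bidirectional fit versus DMSO.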

[13] = read-out: ABC Transporter (ABCC3), ABCC3 (gene 8714); experiment: LTEA_HepaRG_ABCC3: Life Technologies and Expression Analysis (LTEA) Assay for ABC Transporter (ABCC3) using HepaRG (AID 2283462)
Procedure, shortened: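 HepaRG cells in serum-free induction medium were exposed for 48 h in duplicate to 8-point half-log concentrations topping at 100 uM in 0.5% DMSO. ABCC3 mRNA was measured by qRT-PCR normalized to ACTB, GAPDH and POLR2A, with bidirectional fitting versus DMSO.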

[14] = read-out: ABC Transporter (ABCB11), ABCB11 (gene 8647); experiment: LTEA_HepaRG_ABCB11: Life Technologies and Expression Analysis (LTEA) Assay for ABC Transporter (ABCB11) using HepaRG (AID 2283463)
Procedure, shortened: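 Differentiated human HepaRG cells were exposed for 48 h in serum-free induction medium to eight half-log concentrations up to 100 uM in 0.5% DMSO. ABCB11 mRNA was quantified by qRT-PCR, normalized to ACTB, GAPDH and POLR2A, and fitted bidirectionally versus DMSO.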

[15] = read-out: ABC Transporter (ABCC2), ABCC2 (gene 1244); experiment: LTEA_HepaRG_ABCC2: Life Technologies and Expression Analysis (LTEA) Assay for ABC Transporter (ABCC2) using HepaRG (AID 2283464)
Procedure, shortened: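 HepaRG cells were plated 48 h, switched to serum-free induction medium, then exposed in duplicate for 48 h to 8 concentrations (top 100 uM, half-log steps, 0.5% DMSO). ABCC2 mRNA was measured by qRT-PCR normalized to ACTB/GAPDH/POLR2A; bidirectional fitting versus DMSO.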

[16] = read-out: Broad substrate specificity ATP-binding cassette transporter ABCG2 (Homo sapiens) (UniProt Q9UNQ0); experiment: LTEA_HepaRG_ABCG2: Life Technologies and Expression Analysis (LTEA) Assay for ABC Transporter (ABCG2) using HepaRG (AID 2283465)
Procedure, shortened: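 Differentiated HepaRG cells in serum-free induction medium were exposed for 48 h, in duplicate, to eight half-log concentrations up to 100 uM in 0.5% DMSO. ABCG2 mRNA was measured by TaqMan qRT-PCR, normalized to ACTB, GAPDH and POLR2A, and fitted bidirectionally versus DMSO.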

[17] = read-out: ATP-citrate lyase (ACLY), ACLY (gene 47); experiment: LTEA_HepaRG_ACLY: Life Technologies and Expression Analysis (LTEA) Assay for ATP-citrate lyase (ACLY) using HepaRG (AID 2283466)
Procedure, shortened: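 Differentiated human HepaRG cells in serum-free induction medium exposed 48 h, in duplicate, to eight half-log concentrations from 100 uM top in 0.5% DMSO; ACLY mRNA measured by qRT-PCR, normalized to ACTB, GAPDH, POLR2A, fitted bidirectionally versus DMSO.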

[18] = read-out: Peroxisomal acyl-coenzyme A oxidase 1 (ACOX1) gene, ACOX1 (gene 51); experiment: LTEA_HepaRG_ACOX1: Life Technologies and Expression Analysis (LTEA) Assay for Peroxisomal acyl-coenzyme A oxidase 1 (ACOX1) gene using HepaRG (AID 2283467)
Procedure, shortened: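 Differentiated human HepaRG cells were exposed in duplicate for 48 h in serum-free induction medium to eight half-log concentrations up to 100 uM in 0.5% DMSO. ACOX1 mRNA was then quantified by TaqMan qRT-PCR, normalized to ACTB, GAPDH and POLR2A.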

[19] = read-out: Alkaline Phosphatase, Placental (ALPP) gene, ALPP (gene 250); experiment: LTEA_HepaRG_ALPP: Life Technologies and Expression Analysis (LTEA) Assay for Alkaline Phosphatase, Placental (ALPP) gene using HepaRG (AID 2283468)
Procedure, shortened: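 Differentiated human HepaRG cells were plated and cultured 48 h, then exposed in duplicate for 48 h in serum-free induction medium to eight half-log concentrations from 100 uM in 0.5% DMSO. ALPP mRNA was measured by TaqMan qRT-PCR, normalized to ACTB, GAPDH, POLR2A.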

[20] = read-out: Bcl-2 (BAD) gene, BAD (gene 572); experiment: LTEA_HepaRG_BAD: Life Technologies and Expression Analysis (LTEA) Assay for Bcl-2 (BAD) gene using HepaRG (AID 2283469)
Procedure, shortened: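 Differentiated human HepaRG cells in serum-free induction medium were exposed in duplicate for 48 h to eight concentrations (top 100 uM, half-log steps, 0.5% DMSO). BAD mRNA was quantified by qRT-PCR normalised to ACTB, GAPDH and POLR2A, with bidirectional fitting versus DMSO.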

Broad substrate specificity ATP-binding cassette transporter ABCG2 (Homo sapiens), sequence (Q9UNQ0 whole entry, looked up): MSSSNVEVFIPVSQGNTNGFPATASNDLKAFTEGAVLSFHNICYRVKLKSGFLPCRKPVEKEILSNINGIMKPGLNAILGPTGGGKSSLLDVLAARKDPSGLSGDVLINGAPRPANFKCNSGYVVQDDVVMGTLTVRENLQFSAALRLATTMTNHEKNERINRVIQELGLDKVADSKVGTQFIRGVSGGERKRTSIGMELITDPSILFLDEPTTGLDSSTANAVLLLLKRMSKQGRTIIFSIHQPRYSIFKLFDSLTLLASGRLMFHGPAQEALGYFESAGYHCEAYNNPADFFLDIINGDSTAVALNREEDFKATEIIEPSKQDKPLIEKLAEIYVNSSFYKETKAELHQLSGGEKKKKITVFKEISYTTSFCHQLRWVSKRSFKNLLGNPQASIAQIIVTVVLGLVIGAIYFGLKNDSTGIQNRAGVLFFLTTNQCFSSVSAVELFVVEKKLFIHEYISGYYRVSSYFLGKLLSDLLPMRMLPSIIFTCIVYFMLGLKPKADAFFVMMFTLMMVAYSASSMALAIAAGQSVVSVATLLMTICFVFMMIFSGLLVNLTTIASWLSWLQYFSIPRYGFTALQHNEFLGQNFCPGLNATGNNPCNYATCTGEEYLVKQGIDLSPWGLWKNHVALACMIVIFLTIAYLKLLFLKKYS

CCC(C)=NO was tested, and the outcome [1] was “inactive”, the outcome [2] was “inactive” and the outcome [3] was “inactive”. For the same molecule, the outcome [4] was “inactive”, the outcome [5] was “inactive” and the AC50 [6] was 49.8 µM (active). The outcome [7] was “inactive”, the outcome [8] was “inactive” and the outcome [9] was “inactive”. The outcome [10] was “inactive”, the outcome [11] was “inactive” and the outcome [12] was “inactive”. For the same molecule, the outcome [13] was “inactive”, the outcome [14] was “inactive” and the outcome [15] was “inactive”. For the same molecule, the outcome [16] was “inactive”, the outcome [17] was “inactive” and the outcome [18] was “inactive”. The outcome [19] was “inactive” and the outcome [20] was “inactive”.
